Results published in PubChem BioAssay AID1159580 (chemical genetic matrix, 2015).
“And” between values parts separate entries of the source, which are not always exact repeats. Equal values may be shown once. The whole screen tested about 5,500 compounds, of which about 2,000 (36%) were called active. About 18% were inconclusive and are not listed. Cut-off read from the data, not from the text of the source: active = normalized growth mostly below about 0.91 (no sharp cut-off); inconclusive = no clear call, values can overlap the other calls; inactive = mostly above about 0.92. The list shows a part of the results.

Assay: chemical genetic growth profiling, strain panel (AID 1159580);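 note: tested at 20 µM; growth read once vehicle control cultures reached saturation at 30 °C; 1 = growth at the plate median or of vehicle wells; lower values mean less growth of the strain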
Details: S. cerevisiae deletion strains, growth OD

Measured: normalized growth

CC(C)CC(N(C)C)C1(c2ccc(Cl)cc2)CCC1 (stereo unspecified)
inactive: locus YAL013W, strain DEP1, stronger effect = lower value 1 | locus YAL021C, strain ccr4, stronger effect = lower value 0.987 | locus YAL026C, strain drs2, stronger effect = lower value 1.01 | locus YAL030W, strain snc1, stronger effect = lower value 1.01 | locus YBL061C, strain skt5, stronger effect = lower value 1 | locus YBR009C, strain hhf1, stronger effect = lower value 1 | locus YBR021W, strain FUR4, stronger effect = lower value 0.952 | locus YBR023C, strain chs3, stronger effect = lower value 1.01 | locus YBR171W, strain sec66, stronger effect = lower value 1.01 | locus YBR229C, strain ROT2, stronger effect = lower value 0.999 | locus YBR231C, strain swc5, stronger effect = lower value 1.02 | locus YBR279W, strain paf1, stronger effect = lower value 1.01 | locus YCL011C, strain gbp2, stronger effect = lower value 0.999 | locus YCL016C, strain dcc1, stronger effect = lower value 0.994 | locus YCL029C, strain bik1, stronger effect = lower value 1.02 | locus YCL069W, strain vba3, stronger effect = lower value 1 | locus YCR088W, strain abp1, stronger effect = lower value 1.02 | locus YDL005C, strain med2, stronger effect = lower value 1.01 | locus YDL035C, strain GPR1, stronger effect = lower value 1.02 | locus YDL040C, strain nat1, stronger effect = lower value 0.999 | locus YDL074C, strain BRE1, stronger effect = lower value 1 | locus YDL101C, strain DUN1, stronger effect = lower value 1 | locus YDL134C, strain PPH21, stronger effect = lower value 1.01 | locus YDL185W, strain tfp1, stronger effect = lower value 1.01 | locus YDL192W, strain arf1, stronger effect = lower value 1.02 | locus YDR001C, strain nth1, stronger effect = lower value 0.994 | locus YDR069C, strain doa4, stronger effect = lower value 1.03 | locus YDR101C, strain arx1, stronger effect = lower value 1.01 | locus YDR137W, strain rgp1, stronger effect = lower value 1.12 | locus YDR150W, strain NUM1, stronger effect = lower value 1.01 | locus YDR159W, strain sac3, stronger effect = lower value 0.994 | locus YDR162C, strain NBP2, stronger effect = lower value 0.99 | locus YDR195W, strain ref2 1.04 | locus YDR297W, strain sur2, stronger effect = lower value 1.01 | locus YDR318W, strain mcm21, stronger effect = lower value 1.02 | locus YDR334W, strain swr1, stronger effect = lower value 1.01 | locus YDR335W, strain msn5, stronger effect = lower value 1 | locus YDR388W, stronger effect = lower value 1.02 | locus YDR392W, strain spt3, stronger effect = lower value 0.976 | locus YDR502C, strain sam2, stronger effect = lower value 1.01 | locus YEL003W, strain gim4, stronger effect = lower value 1 | locus YEL037C, strain rad23, stronger effect = lower value 1.01 | locus YEL061C, strain CIN8 (second series), stronger effect = lower value 1 | locus YEL061C, strain CIN8, stronger effect = lower value 0.993 | locus YER015W, strain faa2, stronger effect = lower value 0.982 | locus YER016W, strain bim1, stronger effect = lower value 1 | locus YER110C, stronger effect = lower value 1.01 | locus YER111C, strain swi4, stronger effect = lower value 1.01 | locus YER155C, strain BEM2 (second series), stronger effect = lower value 1.03 | locus YER155C, strain BEM2, stronger effect = lower value 0.969 | locus YER167W, strain BCK2, stronger effect = lower value 0.983 | locus YFR010W, strain ubp6, stronger effect = lower value 1.02 | locus YGL078C, strain dbp3, stronger effect = lower value 1 | locus YGL086W, strain mad1, stronger effect = lower value 1.01 | locus YGL167C, strain pmr1, stronger effect = lower value 0.997 | locus YGL173C, strain kem1, stronger effect = lower value 1 | locus YGL227W, strain vid30, stronger effect = lower value 1.01 | locus YGL240W, strain doc1, stronger effect = lower value 1.03 | locus YGL248W, strain PDE1, stronger effect = lower value 0.999 | locus YGL253W, strain hxk2, stronger effect = lower value 1 | locus YGR078C, strain PAC10, stronger effect = lower value 1.01 | locus YGR135W, strain pre9, stronger effect = lower value 1.02 | locus YGR229C, strain SMI1, stronger effect = lower value 0.986 | locus YGR252W, strain gcn5, stronger effect = lower value 1.03 | locus YHR013C, strain ard1, stronger effect = lower value 1.02 | locus YHR027C, strain rpn1, stronger effect = lower value 1 | locus YHR030C, strain SLT2, stronger effect = lower value 1.01 and 1.02 | locus YHR079C, strain IRE1 (second series), stronger effect = lower value 1.01 | locus YHR079C, strain IRE1, stronger effect = lower value 1.01 | locus YHR094C, strain hxt1, stronger effect = lower value 1.01 | locus YHR129C, strain ARP1, stronger effect = lower value 1 | locus YHR142W, strain chs7, stronger effect = lower value 1 | locus YHR200W, strain rpn10, stronger effect = lower value 1.02 | locus YIL066C, strain RNR3, stronger effect = lower value 0.997 | locus YIL073C, strain SPO22, stronger effect = lower value 1.02 | locus YIL125W, strain kgd1, stronger effect = lower value 1 | locus YIR030C, strain dcg1, stronger effect = lower value 1.01 | locus YJL092W, strain hpr5, stronger effect = lower value 1 | locus YJL095W, strain BCK1 (second series), stronger effect = lower value 1 | locus YJL095W, strain BCK1, stronger effect = lower value 1.01 and 0.998 | locus YJL115W, strain asf1, stronger effect = lower value 1.02 | locus YJL129C, strain trk1, stronger effect = lower value 1.03 | locus YJL134W, strain LCB3, stronger effect = lower value 1 | locus YJL154C, strain vps35, stronger effect = lower value 1.01 | locus YJL164C, strain tpk1, stronger effect = lower value 0.995 | locus YJL166W, strain qcr8, stronger effect = lower value 1.02 | locus YJL168C, strain set2, stronger effect = lower value 1.01 | locus YJL187C, strain SWE1 (second series), stronger effect = lower value 1.01 | locus YJL187C, strain SWE1, stronger effect = lower value 1.01 | locus YJR043C, strain POL32, stronger effect = lower value 0.999 | locus YJR066W, strain TOR1, stronger effect = lower value 0.961
